From PubChem BioAssay AID588352 (The Scripps Research Institute Molecular Screening Center, 2011)
Screen size: about 360,000 compounds; about 620 (0.17%) were called active. Only a selection was taken, and actives are over-represented in it overall. Unmarked numbers belong to inactive results.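 How the source made its calls: active means inhibition above a per-campaign cutoff, the mean of all compounds plus 3 SD (cut at about 60% in these data); inactive means the rest.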

molecular target: Nuclear receptor coactivator 3 (Homo sapiens) (UniProt Q9Y6Q9); assay: SRC3 coactivator transcriptional activity inhibitors, primary screen, cell-based, luminescence (AID 588352); details: HEK293 GAL4-SRC3 luciferase reporter, at 3.6 µM, active compounds read high;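 further: 0% = DMSO-treated cells and 100% = gossypol-treated cells at 36 µM; higher means less SRC3-driven luciferase light from the GAL4 reporter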
Sequence (Q9Y6Q9 whole entry, looked up, the tested form may be a part): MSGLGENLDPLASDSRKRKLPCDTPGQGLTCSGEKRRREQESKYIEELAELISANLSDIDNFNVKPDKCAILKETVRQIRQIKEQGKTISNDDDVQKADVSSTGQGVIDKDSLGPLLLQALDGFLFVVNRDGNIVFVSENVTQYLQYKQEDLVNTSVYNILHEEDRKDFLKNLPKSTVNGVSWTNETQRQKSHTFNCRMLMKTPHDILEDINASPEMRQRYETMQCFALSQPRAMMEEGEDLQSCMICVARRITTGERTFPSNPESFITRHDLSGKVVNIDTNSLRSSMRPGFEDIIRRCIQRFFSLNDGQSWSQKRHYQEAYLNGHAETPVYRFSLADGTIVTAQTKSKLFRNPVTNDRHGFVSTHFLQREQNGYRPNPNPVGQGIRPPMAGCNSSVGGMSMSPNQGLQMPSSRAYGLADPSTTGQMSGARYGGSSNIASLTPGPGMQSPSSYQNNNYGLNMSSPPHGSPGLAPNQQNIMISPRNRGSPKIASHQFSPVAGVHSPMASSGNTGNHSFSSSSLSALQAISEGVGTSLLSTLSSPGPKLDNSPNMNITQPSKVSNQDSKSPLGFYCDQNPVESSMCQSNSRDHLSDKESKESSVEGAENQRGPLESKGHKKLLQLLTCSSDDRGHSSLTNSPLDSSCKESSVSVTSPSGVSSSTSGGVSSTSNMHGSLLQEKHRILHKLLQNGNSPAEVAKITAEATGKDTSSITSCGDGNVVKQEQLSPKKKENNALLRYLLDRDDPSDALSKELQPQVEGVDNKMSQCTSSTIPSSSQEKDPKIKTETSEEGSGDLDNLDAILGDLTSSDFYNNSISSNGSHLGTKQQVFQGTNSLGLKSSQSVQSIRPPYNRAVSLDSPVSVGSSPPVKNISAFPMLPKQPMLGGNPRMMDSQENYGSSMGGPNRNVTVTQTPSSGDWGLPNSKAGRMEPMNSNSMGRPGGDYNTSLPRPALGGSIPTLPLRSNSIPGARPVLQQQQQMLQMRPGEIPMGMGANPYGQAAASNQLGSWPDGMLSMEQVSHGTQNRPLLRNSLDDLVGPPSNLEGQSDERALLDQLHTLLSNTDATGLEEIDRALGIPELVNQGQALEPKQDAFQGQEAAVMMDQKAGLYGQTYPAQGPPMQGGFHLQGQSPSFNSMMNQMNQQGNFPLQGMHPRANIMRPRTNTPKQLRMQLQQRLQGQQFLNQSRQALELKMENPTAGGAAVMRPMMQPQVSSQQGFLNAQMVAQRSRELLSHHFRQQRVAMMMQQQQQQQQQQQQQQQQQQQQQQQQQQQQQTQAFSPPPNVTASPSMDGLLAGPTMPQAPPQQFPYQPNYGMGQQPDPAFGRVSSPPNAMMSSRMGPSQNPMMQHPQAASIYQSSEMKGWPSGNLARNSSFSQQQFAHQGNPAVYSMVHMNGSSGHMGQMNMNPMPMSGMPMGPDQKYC

SMILES | inhibition
Cc1nc2nc(COc3ccccc3)[nH]n2c(=O)c1Cc1ccccc1 | -32.6%
Cc1cc(=O)oc2cc(OCC3CC(c4ccccc4Cl)=NO3)ccc12 (stereo not drawn) | -29.1%
CN(Cc1cccs1)C(=O)CN1C(=O)c2ccccc2S1(=O)=O | -22.1%
O=c1[nH]n2c(=O)c3c([nH]c2c1N=Nc1ccccc1)CCC3 | -2.3%
CC1(C(=O)O)CCCN(C(=O)/C=C/c2ccccc2)C1 (stereo not drawn) | -1.88%
CCOC(=O)c1c(C)n(C)c2ccc(OC)c(NC(=O)CN3CCC4(CC3)OCCO4)c12 | 6.95%
O=C(Cn1nc([N+](=O)[O-])nc1Br)NC1CCCCC1 | 5.25%
COc1ccc(CCNC(=O)CCc2cn(C)c3ccccc23)c(OC)c1 | -10.8%
CN(C)S(=O)(=O)c1ccc(Oc2ccc(S(=O)(=O)N(C)C)cc2)cc1 | 25.9%
CC1(C(=O)O)CCC(C(=O)Nc2ccc(Cl)c(Cl)c2)C1(C)C (stereo not drawn) | 7.83%
O=S(=O)(/C=C/c1ccccc1)N1CCNCC1 | 18.6%
CCn1ncc(CNC(=O)C2(C)CC2(Br)Br)c1C (stereo not drawn) | -0.54%
CN(CC(=O)Nc1c(Cl)cccc1Cl)C(=O)CC1OC(=O)c2ccccc21 (stereo not drawn) | 12.4%
CCc1c(O)nc(SCC(=O)Nc2ccccc2)n(C(C)CC)c1=O (stereo not drawn) | -6.38%
Cc1cc(=O)oc2c(C(=O)c3ccccc3)c(OCC(N)=O)ccc12 | 14.2%
Brc1ccc2nc(-c3ccccc3)c(Cc3ccccc3)n2c1 | -38.3%
Cc1ccc(/C=N/NC(=O)C(NC(=O)c2ccccc2)c2n[nH]c(=O)c3ccccc23)cc1 (stereo not drawn) | -30.1%
Cc1ccsc1C1C(C#N)=C(N)OC2=C1C(=O)CC(C)C2 (stereo not drawn) | -1.41%
COc1ccc(C(=O)N2CCCCC2C(=O)Nc2ccc(-n3nc(C)cc3C)cc2)o1 (stereo not drawn) | -17.3%
C=CCN(c1ccc(Cl)cc1)S(=O)(=O)c1cccc(C(=O)OCC(=O)N(C)C)c1 | 16.1%

SMILES | inhibition
N#Cc1ccccc1S(=O)(=O)N1CCN(C(=O)c2cc(-c3ccccc3)nn2-c2ccccc2)CC1 | 4.59%
COCCn1cnc2c1c(=O)n(Cc1ccc(Br)cc1)c(=O)n2Cc1ccccc1 | -1.52%
COc1ccc(OC)c(Nc2nc3ccccc3n3cnnc23)c1 | 9.44%
N#C/C(=C(\O)CCl)c1nnc2n1CCCCC2 | 9.47%
CCn1c(/C=N/NC(=O)c2ccc(OC)cc2)nc2ccccc21 | 15.7%
COc1cc(OC)cc(-c2c(-c3cccs3)c3cc(-c4ccc(OC)cc4F)ccc3n2C)c1 | -12.6%
CCCOc1ccc(Cc2c(O)nc(N)[nH]c2=O)cc1C | 1.06%
COc1ccc2c(c1)c(=Cc1ccc(N(C)C)cc1)c1cc(-c3ccccc3)[n+](C)n12 | 72.6% (active)
COc1ccc(F)cc1C(=O)C1CCCN(C(=O)CCc2ccccn2)C1 (stereo not drawn) | 14.9%
CC1(C)CC(N2CCN(C(c3ccccc3)c3ccccc3)CC2)=CC(=[N+]2CCCCC2)C1 | 80% (active)
CCCN(CCC)S(=O)(=O)c1ccc(C(=O)N2CC3CCC(CC3)C2)cc1 | 21.3%
C[C@H](C(=O)CC(=O)OC(C)(C)C)[C@H](O)c1ccc(C(F)(F)F)cc1 | 4.25%
C=CCn1c(C)cc(C2=NNC(=NCC)SC2)c1C | 86% (active)
CSCCC(=O)N1CCCC(CNC(=O)c2ccccc2Cl)C1 (stereo not drawn) | 13.3%
Cc1cc2ncn(CCCCOc3ccccc3)c2cc1C | -3.7%
Cc1ccc(OCCNC(=O)c2cccc(S(=O)(=O)N3CCN(Cc4ccccc4)CC3)c2)cc1 | 0.45%
O=C(CC(O)(C(F)(F)F)C(F)(F)F)Nc1ccc(Cl)c(Cl)c1 | 80% (active)
Cc1cccc(N2C(=O)SC(SC(=Nc3ccccc3)Nc3ccccc3)C2=O)c1 (stereo not drawn) | -7.91%
CCOC(=O)CN(C)S(=O)(=O)c1ccc(-c2cc(C(=O)OC)sc2C(F)(F)F)cc1 | 9.38%
Cc1c(CN2CCC(n3nccc3NC(=O)CCc3ccccc3)CC2)cnn1C | 23.5%

SMILES | inhibition
C[C@@H]1CN([C@H](C)CO)C(=O)c2cc(-c3ccc(F)cc3)cnc2O[C@H]1CN(C)C(=O)c1ccc(F)cc1 | -2.15%
Cc1c(C(=O)c2cccc([N+](=O)[O-])c2)c2ccccn2c1CCC#N | 26.8%
COC(=O)Cc1[nH]n(-c2nc3ccccc3s2)c(=O)c1C(C)=Nc1ccc(OC)cc1 | 86.7% (active)
Cc1ccc(OC(=O)c2ccccc2C(=O)OCC(F)(F)C(F)F)cc1 | 12%
COc1ccc(OC)c(NC(=O)CN(C)CCOc2ccc(Br)cc2)c1 | 4.03%
COc1ccc(NC(=S)N2N=CCC2c2ccccc2)cc1 (stereo not drawn) | -88%
COc1cc(OC)cc(-c2c(-c3ccc(F)cc3)c3cc(-c4ccc5cc[nH]c5c4)ccc3n2C)c1 | 7.21%
O=S1(=O)CCC(NC(=S)SCc2ccccc2Br)C1 (stereo not drawn) | 8%
CCCCn1c(N)c(N(CCC(C)C)C(=O)CC2OC(=O)c3ccccc32)c(=O)[nH]c1=O (stereo not drawn) | 12.2%
CCOC(=O)c1csc(CCNC(=O)c2oc3c(Cl)cc(C)cc3c2C)n1 | -12.1%
CCc1nc2ccc(C(=O)NCc3ccc(OC)cc3)cn2c1N(CC)Cc1cccc(Br)c1 | 0.61%
CCOC(=O)c1[nH]cnc1C(=O)NC1CCCCC1 | -23%
CC(C)(CSc1nncn1/N=C/c1ccco1)NS(=O)(=O)c1ccc(Cl)cc1 | 0.37%
C/C=C(/C)C(=O)O[C@@H]1c2cc3c(c4c2[C@@]2(CO4)C(=O)C(OC)=C(OC)C=C2C[C@@H](C)[C@H]1C)OCO3 | -4.38%
CC(C)C(c1nnnn1C1CCCCC1)N1CCN(C(=O)c2ccco2)CC1 (stereo not drawn) | -1.28%
COc1ccc(Nc2ncnc3ccc(Br)cc23)c(OC)c1 | 82% (active)
O=C(NCC1(N2CCCCC2)CCCCC1)c1ccc(NS(=O)(=O)c2ccc(F)cc2)cc1 | -2.32%
CCNC(=O)NC(=O)C(C)OC(=O)C1CCN(S(=O)(=O)c2ccccc2F)CC1 (stereo not drawn) | 18.3%
